# Source: PubChem BioAssay (NCATS)
# Inconclusive results are not listed. Active and inactive are the calls of the source. Unless noted, the call rests on the fitted dose curve.
# How the values were obtained:
# [1] = biological target: Bile acid receptor (Homo sapiens) (UniProt Q96RI1); assay: qHTS assay for small molecule antagonists of farnesoid X receptor signaling (AID 588526); further: on the % scale 0 is the no-effect control and ±100 the full control effect
# In short: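 Beta-lactamase reporter antagonist mode: HEK293T FXR-UAS-bla cells, titrated compound, CDCA stimulation, 16 h 37 C, CCF4 dye 2 h RT. Data normalized to CDCA 50 uM and DMSO; Hill-fit IC50.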
# [2] = biological target: Bile acid receptor (Homo sapiens) (UniProt Q96RI1); assay: qHTS assay for small molecule agonists of farnesoid X receptor signaling (AID 588527); settings: HEK293T FXR-UAS-bla, beta-lactamase ratio, 16 h; activation: stronger effect = higher value;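 further: series mostly up to about 77 µM; 0% = vehicle basal and 100% = reference agonist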
# In short: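 FXR-UAS-bla HEK293T cells (10% dialyzed FBS) preincubated 5-7 h at 37 C, then compounds at up to 92 uM for 16 h at 37 C. CCF4 beta-lactamase read-out after 2 h RT. Normalized to chenodeoxycholic acid (100 uM) and DMSO; Hill fit gave EC50 and efficacy.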
# [3] = biological target: Glucocorticoid receptor (Homo sapiens) (UniProt P04150); assay: qHTS assay for small molecule agonists of glucocorticoid receptor signaling (AID 588532; active means well fitted curve in the direction sought with a large enough effect in the signal ratio, with a control signal flat; the % refers to the signal ratio;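 further: 100% = dexamethasone at 0.1 µM and 0% = DMSO only wells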); settings: HeLa MMTV-bla, beta-lactamase ratio, agonist, 18 h; activation: stronger effect = higher value, percent of dexamethasone control, DMSO zero
# In short: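 Quantitative HTS using CellSensor MMTV-bla HeLa cells in charcoal/dextran-treated serum; compounds tested up to 92 uM. After 18 h at 37 C, CCF4 dye reported reporter induction.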
# [4] = biological target: Peroxisome proliferator-activated receptor delta (Homo sapiens) (UniProt Q03181); assay: qHTS assay for small molecule agonists of peroxisome proliferator-activated receptor delta signaling (AID 588534);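 further: 0% = DMSO basal wells and 100% = positive control agonist at 10 µM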
# In short: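 Agonist-mode qHTS; reporter cells, 5 hrs 37 C pre-incubation; compound titration, 18 hrs 37 C; CCF4 dye, 2 hrs RT; fluorescence read. EC50/efficacy via Hill fit.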
# [5] = qHTS assay for small molecule antagonists of peroxisome proliferator-activated receptor delta signaling (AID 588535; active means well fitted inhibition curve with a large enough effect in the signal ratio, with a control signal flat, not every such curve was filed as active; the % refers to the signal ratio;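 on max response: cells co-treated with a PPAR-delta agonist as stimulator during compound exposure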); settings: HEK293T PPARd-UAS-bla, beta-lactamase FRET ratio, 18 h; 460 nm channel
# In short: (§1)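 Titrations were run on PPAR-delta-UAS-bla HEK293T cells in charcoal/dextran-stripped serum, incubated 18 h at 37 C. CCF4 fluorescence (460/530 nm) after 2 h RT; Hill equation yields IC50 and maximal response.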
# [6] = biological target: Peroxisome proliferator-activated receptor delta (Homo sapiens) (UniProt Q03181); assay: as above
# In short: as §1
# [7] = biological target: Vitamin D3 receptor (Homo sapiens) (UniProt P11473); assay: qHTS assay for small molecule agonists of vitamin D receptor signaling (AID 588543);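 further: 0% = DMSO basal and 100% = reference agonist control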
# In short: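 qHTS in agonist mode: compound titrations stimulate a VDR-driven β-lactamase reporter in HEK293T cells over 16 h at 37 °C. Response normalized to 50 nM 1α,25-dihydroxyvitamin D3 = 100%, DMSO = 0%; Hill fitting gives EC50 and maximal response.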
# [8] = qHTS assay for small molecule agonists of retinoid X receptor alpha signaling (AID 588544); settings: HEK293T RXRa-UAS-bla, beta-lactamase reporter, 18 h; 530 nm emission;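 on activation: 0% = DMSO basal wells and 100% = reference agonist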
# [9] = biological target: Retinoic acid receptor RXR-alpha (Homo sapiens) (UniProt P19793); assay: as above
# [10] = biological target: Thyroid hormone receptor beta (Homo sapiens) (UniProt P10828); assay: qHTS assay for small molecule agonists of thyroid hormone receptor beta signaling (AID 588545)
# In short: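 Agonist activity was read as beta-lactamase CCF4 fluorescence (405 ex, 460/530 em), scaled between DMSO (0%) and 10 nM T3 (100%), then Hill-fitted for EC50 and efficacy. HEK 293 TR-UAS-bla cells in 2% charcoal/dextran FBS medium were exposed 18 h at 37 C.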
# [11] = qHTS assay for small molecule antagonists of retinoid X receptor alpha signaling (AID 588546; active means well fitted inhibition curve with a large enough effect in the signal ratio, with a control signal flat, not every such curve was filed as active; the % refers to the signal ratio;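 further: cells stimulated with 9-cis-retinoic acid as agonist; on the % scale 0 is the no-effect control and ±100 the full control effect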); settings: HEK293T RXRa-UAS-bla, beta-lactamase ratio, antagonist mode; measured here: W530 green channel, cytotoxicity proxy
# In short: (§2)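 Beta-lactamase reporter inhibition, read as CCF4 fluorescence ratio (ex 405, em 460/530 nm) after 2 h at RT. HEK293T UAS-bla cells, 2500/well, were stimulated with 9-cis-RA at 500 or 100 nM final alongside test compound for 18 h at 37 C.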
# [12] = biological target: Retinoic acid receptor RXR-alpha (Homo sapiens) (UniProt P19793); assay: as above; settings: HEK293T RXRa-UAS-bla, beta-lactamase ratio, antagonist mode
# In short: as §2
# [13] = qHTS assay for small molecule activators of the nuclear factor-kappa B (NF-kB) signaling pathway (AID 651749; active means well fitted activation curve with a large enough effect in the signal ratio; the % refers to the signal ratio; further: series mostly up to about 77 µM; % of control where 0% means no effect); settings: NF-kB-bla ME-180 cells, beta-lactamase FRET ratio, 16 h; activation: stronger effect = higher value
# In short: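 Activation measured after 16 hr compound treatment at 37C, 5% CO2, of 2,000 ME-180 cells/well stably expressing an NF-kB response element–driven beta-lactamase reporter, via FRET-disruption fluorescence.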
# [14] = qHTS assay for environmental chemicals that activate the Aryl hydrocarbon Receptor (AhR) signaling pathway (AID 651777; active means well fitted curve in the direction sought with a large enough effect; an effect the other way counts as inactive or inconclusive; further: % of control where 0% means no effect; nearly all actives have a fitted effect of over 15% in size); settings: 1A2-DRE human hepatoma cells, luciferase, 24 h; activation: stronger effect = higher value
# In short: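 1A2-DRE human hepatoma reporter line; 1,200 cells/well; cmpd or DMSO 24 h, 37 C/5% CO2; One-Glo 30 min RT; luciferase lum.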
# [15] = biological target: Peroxisome proliferator-activated receptor alpha (Homo sapiens) (UniProt Q07869); assay: qHTS assay for small molecule agonists of the peroxisome proliferator-activated receptor alpha (PPARalpha) signaling pathway (AID 651778; active means well fitted curve in the direction sought with a large enough effect; an effect the other way counts as inactive or inconclusive; further: % of control where 0% means no effect); settings: PathHunter PPARalpha complementation, chemiluminescence, 6 h; max response: stronger effect = higher value
# In short: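 Chemiluminescence from complemented enzyme reported PPARalpha activation in cells after 6 hr of compound treatment at 37 C. The detection reagent was incubated for 60 min at room temperature, and compounds were scored as agonists.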
# [16] = qHTS assay for small molecule agonists of the antioxidant response element (ARE) signaling pathway measured by Nrf2-dependant transcriptional activity - cell viability counter screen (AID 720653; active means well fitted curve in the direction sought with a large enough effect in the repeat runs; an effect the other way counts as inactive or inconclusive; further: on the % scale 0 is the no-effect control and ±100 the full control effect); settings: ARE-bla HepG2 viability, CellTiter-Glo ATP luminescence, 16 h; max response: stronger effect = lower value
# In short: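 Cytotoxicity counter screen: intracellular ATP quantified by CellTiter-Glo luminescence in the same ARE-bla HepG2 plates, after 16 h compound exposure and a 2 h beta-lactamase substrate step.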
# [17] = qHTS assay for cell viability of HEK293 cells (AID 743288; active means well fitted curve in the direction sought with a large enough effect; an effect the other way counts as inactive or inconclusive; further: on the % scale 0 is the no-effect control and ±100 the full control effect; nearly all actives have a fitted effect of over 50% in size); settings: ATP luminescence (CellTiter-Glo), 18 h; max response: stronger effect = lower value
# In short: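 Quantitative high-throughput screen: compounds were pinned onto parental HEK293 cells (2,000 per well) after a minimum 5 h settling at 37 C, incubated 18 h at 37 C, and intracellular ATP measured by luciferase luminescence.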
# [18] = qHTS assay for cell viability of the p53RE-bla HCT-116 cell line (AID 743292; active means well fitted curve in the direction sought with a large enough effect; an effect the other way counts as inactive or inconclusive; further: on the % scale 0 is the no-effect control and ±100 the full control effect; nearly all actives have a fitted effect of over 55% in size)
# In short: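 HCT-116 p53RE-bla cells seeded 4,000/well; 5 h at 37 C; compound (DMSO) added; 16 h at 37 C; CellTiter-Glo added, 30 min RT; luminescence read.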
# [19] = biological target: Thyroid hormone receptor beta (Homo sapiens) (UniProt P10828); assay: qHTS assay for small molecule antagonists of thyroid hormone receptor beta signaling (AID 588547; active means well fitted inhibition curve with a large enough effect in the signal ratio, with a control signal flat, not every such curve was filed as active; the % refers to the signal ratio;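 further: cells stimulated with 0.4 nM T3 agonist during compound exposure; series mostly up to about 77 µM; on the % scale 0 is the no-effect control and ±100 the full control effect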); settings: TR-UAS-bla HEK293, beta-lactamase ratio, antagonist mode, 18 h
# In short: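 Inhibition of T3-driven (0.4nM final) beta-lactamase reporter activity was measured over 0.59 nM to 92 uM compound after 18 h at 37 C. The cells were GripTite HEK293 TR-UAS-bla in charcoal/dextran-stripped serum, with CCF4 ratio read-out and IC50 from Hill fits.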
# [20] = qHTS assay for small molecule agonists of the antioxidant response element (ARE) signaling pathway measured by Nrf2-dependant transcriptional activity (AID 720636; active means well fitted curve in the direction sought with a large enough effect in the repeat runs; an effect the other way counts as inactive or inconclusive;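 further: HepG2 cells with an ARE-driven luciferase reporter; % of control where 0% means no effect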)
# In short: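 Cells: ARE-luc HepG2 with Nrf2-responsive luciferase. Medium contained 1% dialyzed FBS. Compound exposure lasted 16 hr at 37 C and 5% CO2, followed by ONE-Glo luciferase detection.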
# Chain of Retinoic acid receptor RXR-alpha (Homo sapiens) (P19793 whole entry, looked up): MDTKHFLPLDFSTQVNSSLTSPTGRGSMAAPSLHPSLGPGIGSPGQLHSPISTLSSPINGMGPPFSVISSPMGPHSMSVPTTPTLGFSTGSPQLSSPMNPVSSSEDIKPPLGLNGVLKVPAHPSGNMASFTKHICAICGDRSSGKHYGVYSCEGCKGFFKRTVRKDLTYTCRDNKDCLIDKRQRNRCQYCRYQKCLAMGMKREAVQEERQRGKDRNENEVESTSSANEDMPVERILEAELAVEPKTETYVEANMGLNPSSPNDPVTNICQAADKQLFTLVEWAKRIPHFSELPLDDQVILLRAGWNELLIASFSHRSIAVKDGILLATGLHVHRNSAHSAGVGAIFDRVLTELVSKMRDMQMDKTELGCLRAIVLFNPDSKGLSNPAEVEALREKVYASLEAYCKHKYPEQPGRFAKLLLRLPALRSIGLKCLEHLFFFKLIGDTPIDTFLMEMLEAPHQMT
# Chain of Thyroid hormone receptor beta (Homo sapiens) (P10828 whole entry, looked up): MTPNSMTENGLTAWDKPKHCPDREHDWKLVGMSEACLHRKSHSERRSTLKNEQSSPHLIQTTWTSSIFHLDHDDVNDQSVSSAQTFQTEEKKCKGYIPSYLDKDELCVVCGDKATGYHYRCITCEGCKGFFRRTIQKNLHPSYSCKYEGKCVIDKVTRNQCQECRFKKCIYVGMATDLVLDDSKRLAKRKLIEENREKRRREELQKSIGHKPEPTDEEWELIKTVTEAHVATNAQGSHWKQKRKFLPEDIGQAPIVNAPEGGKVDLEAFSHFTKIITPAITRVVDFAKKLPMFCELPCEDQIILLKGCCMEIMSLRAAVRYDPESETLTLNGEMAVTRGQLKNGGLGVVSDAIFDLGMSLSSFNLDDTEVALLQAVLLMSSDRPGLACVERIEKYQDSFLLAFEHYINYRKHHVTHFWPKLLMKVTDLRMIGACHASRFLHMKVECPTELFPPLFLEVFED
# Chain of Peroxisome proliferator-activated receptor delta (Homo sapiens) (Q03181 whole entry, looked up): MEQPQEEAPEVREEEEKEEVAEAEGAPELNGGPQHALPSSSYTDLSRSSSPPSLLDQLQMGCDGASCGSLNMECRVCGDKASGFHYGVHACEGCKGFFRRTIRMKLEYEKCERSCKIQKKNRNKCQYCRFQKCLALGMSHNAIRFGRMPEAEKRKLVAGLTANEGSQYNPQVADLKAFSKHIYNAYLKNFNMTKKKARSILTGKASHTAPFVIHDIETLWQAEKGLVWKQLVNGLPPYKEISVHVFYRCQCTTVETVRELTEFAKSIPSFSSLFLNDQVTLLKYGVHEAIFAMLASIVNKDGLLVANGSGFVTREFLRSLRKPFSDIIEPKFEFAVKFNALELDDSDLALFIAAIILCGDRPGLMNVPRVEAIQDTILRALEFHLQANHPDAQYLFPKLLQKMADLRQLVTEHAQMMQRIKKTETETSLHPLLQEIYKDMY
# Chain of Peroxisome proliferator-activated receptor alpha (Homo sapiens) (Q07869 whole entry, looked up): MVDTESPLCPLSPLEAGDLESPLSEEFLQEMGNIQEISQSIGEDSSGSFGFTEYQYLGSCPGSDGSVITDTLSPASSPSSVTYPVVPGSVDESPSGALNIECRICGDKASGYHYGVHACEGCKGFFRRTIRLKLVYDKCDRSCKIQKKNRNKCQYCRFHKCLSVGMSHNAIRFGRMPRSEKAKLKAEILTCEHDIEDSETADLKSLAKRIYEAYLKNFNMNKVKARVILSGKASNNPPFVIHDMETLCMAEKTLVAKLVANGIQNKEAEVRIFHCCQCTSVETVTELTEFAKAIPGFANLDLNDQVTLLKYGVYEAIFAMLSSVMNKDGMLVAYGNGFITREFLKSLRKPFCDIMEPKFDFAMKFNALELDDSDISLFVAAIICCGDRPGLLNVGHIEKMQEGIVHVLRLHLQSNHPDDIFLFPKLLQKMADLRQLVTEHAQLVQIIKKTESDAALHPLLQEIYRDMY
# Chain of Glucocorticoid receptor (Homo sapiens) (P04150 whole entry, looked up): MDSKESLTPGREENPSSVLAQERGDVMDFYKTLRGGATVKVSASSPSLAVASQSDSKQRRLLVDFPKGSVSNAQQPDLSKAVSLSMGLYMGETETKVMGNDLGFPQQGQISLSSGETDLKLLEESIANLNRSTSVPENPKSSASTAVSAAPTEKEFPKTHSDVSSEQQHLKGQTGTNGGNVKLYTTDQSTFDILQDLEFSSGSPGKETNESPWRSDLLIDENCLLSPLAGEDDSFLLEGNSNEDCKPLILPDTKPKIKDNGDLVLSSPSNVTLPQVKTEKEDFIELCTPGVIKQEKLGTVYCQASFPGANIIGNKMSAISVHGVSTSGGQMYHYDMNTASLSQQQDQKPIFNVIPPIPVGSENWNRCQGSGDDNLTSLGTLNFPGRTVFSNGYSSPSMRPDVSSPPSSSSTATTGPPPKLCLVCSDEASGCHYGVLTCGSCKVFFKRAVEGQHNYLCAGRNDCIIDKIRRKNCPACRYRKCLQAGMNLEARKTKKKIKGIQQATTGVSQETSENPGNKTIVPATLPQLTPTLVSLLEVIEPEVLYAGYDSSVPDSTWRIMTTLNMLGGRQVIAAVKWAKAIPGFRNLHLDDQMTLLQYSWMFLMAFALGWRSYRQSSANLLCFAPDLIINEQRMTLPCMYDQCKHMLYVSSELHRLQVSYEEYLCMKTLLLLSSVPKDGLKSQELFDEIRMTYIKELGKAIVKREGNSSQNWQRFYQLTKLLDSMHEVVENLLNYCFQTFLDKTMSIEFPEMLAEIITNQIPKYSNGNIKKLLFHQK
# Chain of Bile acid receptor (Homo sapiens) (Q96RI1 whole entry, looked up): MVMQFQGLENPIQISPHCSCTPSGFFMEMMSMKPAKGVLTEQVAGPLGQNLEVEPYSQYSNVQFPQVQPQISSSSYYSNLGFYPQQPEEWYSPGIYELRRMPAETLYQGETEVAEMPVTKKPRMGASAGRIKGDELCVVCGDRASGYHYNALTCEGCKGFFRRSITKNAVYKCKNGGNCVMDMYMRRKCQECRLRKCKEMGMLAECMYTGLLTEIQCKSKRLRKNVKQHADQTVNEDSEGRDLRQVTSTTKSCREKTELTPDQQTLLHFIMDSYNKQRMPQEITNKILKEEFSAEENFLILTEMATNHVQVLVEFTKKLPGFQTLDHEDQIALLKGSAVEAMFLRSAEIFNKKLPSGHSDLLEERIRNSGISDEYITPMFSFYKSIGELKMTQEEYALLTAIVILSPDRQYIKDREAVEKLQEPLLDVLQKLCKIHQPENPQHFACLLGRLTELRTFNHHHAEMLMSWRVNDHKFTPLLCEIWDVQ
# Chain of Vitamin D3 receptor (Homo sapiens) (P11473 whole entry, looked up): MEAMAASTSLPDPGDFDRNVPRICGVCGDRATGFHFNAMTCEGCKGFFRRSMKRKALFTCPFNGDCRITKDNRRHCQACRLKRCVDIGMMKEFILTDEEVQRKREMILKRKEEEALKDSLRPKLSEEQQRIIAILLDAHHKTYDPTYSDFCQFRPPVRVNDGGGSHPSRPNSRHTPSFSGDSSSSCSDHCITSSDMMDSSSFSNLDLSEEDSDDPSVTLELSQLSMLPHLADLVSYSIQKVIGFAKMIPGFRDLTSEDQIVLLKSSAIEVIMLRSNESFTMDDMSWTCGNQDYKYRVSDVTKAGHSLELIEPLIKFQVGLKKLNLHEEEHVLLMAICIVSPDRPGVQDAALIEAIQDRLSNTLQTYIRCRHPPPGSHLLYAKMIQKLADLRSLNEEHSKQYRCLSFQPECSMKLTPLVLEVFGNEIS
SMILES,Potency [1],activation [2],activation [3],outcome [4],max response [5],Potency [6],outcome [7],max response [8],Potency [9],Potency [10],max response [11],max response [12],activation [13],activation [14],max response [15],max response [16],max response [17],Potency [18],activity change % (negative = inhibition) [19],Potency [20]
O=C(O)c1c(Cl)ccc2cc(Cl)cnc12,inactive,0.431% (inactive),3.46% (inactive),inactive,71.4%,inactive,inactive,-15.1%,inactive,inactive,3.11%,-13.1% (inactive),-0.182% (inactive),2.06% (inactive),-2.09% (inactive),-9.56% (inactive),-11.4% (inactive),inactive,,
CC(C)=C[C@@H]1[C@@H](C(=O)OCN2C(=O)C3=C(CCCC3)C2=O)C1(C)C,,,11.7% (inactive),,,,,,,inactive,-15.3%,18% (inactive),,-1.3% (inactive),-0.573% (inactive),-22.2% (inactive),,inactive,7.01% (inactive),inactive
CS(=O)(=O)NC(=O)c1cc(Oc2ccc(C(F)(F)F)cc2Cl)ccc1[N+](=O)[O-],inactive,-9.24% (inactive),,,,,inactive,1.68%,inactive,inactive,-6.47%,-2.65% (inactive),,0.872% (inactive),-2.59% (inactive),-2.76% (inactive),-3.04% (inactive),inactive,-8.1% (inactive),
COP(=O)(OC)Oc1nc(Cl)c(Cl)cc1Cl,inactive,-2.92% (inactive),,,,,inactive,28.3%,inactive,inactive,-0.949%,1.04% (inactive),1.02% (inactive),1.43% (inactive),-0.672% (inactive),-0.97% (inactive),-6.19% (inactive),inactive,-14.5% (inactive),inactive
FC(F)C(F)(F)OCC(Cn1cncn1)c1ccc(Cl)cc1Cl (stereo not given),inactive,1.13% (inactive),3.91% (inactive),inactive,,,inactive,14%,inactive,,-6.39%,,0.464% (inactive),2.65% (inactive),-0.725% (inactive),4.71% (inactive),-9.21% (inactive),inactive,-17.9% (inactive),inactive
Cc1ccn2nc(S(=O)(=O)Nc3c(F)cccc3F)nc2n1,inactive,-2.19% (inactive),,inactive,35.3%,inactive,inactive,-22%,inactive,,2.3%,-2.18% (inactive),,-0.461% (inactive),0.276% (inactive),14.2% (inactive),-3.63% (inactive),inactive,,inactive
